# Source: PubChem BioAssay (Tox21)
# Records with an inconclusive call do not appear. Calls of active or inactive are those of the source. The call rests on the fitted dose curve; in most records, active means well fitted inhibition curve with a large enough effect in the repeat runs; inconclusive means weak or mixed curves; inactive means no such curve, though single readings can be large or run the other way.
# Biological target: Cytochrome P450 2D6 (Homo sapiens) (UniProt P10635)
# Assay: Cytochrome P450 Family 2 Subfamily D Member 6 (CYP2D6) small molecule antagonists: luciferase reporter qHTS assay (AID 1671196); further: nearly all actives have a fitted effect of over 50% in size
# Settings: P450-Glo CYP2D6 enzyme assay, luciferin luminescence, 1 h; series mostly up to 115 µM; activity change, negative = inhibition: at the top concentration
# Outline: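 Quantitative HTS of Tox21 chemicals against CYP2D6 using a luminescent proluciferin substrate. After NADPH addition, 1 h room-temperature reaction; luminescence recorded 20 min post detection reagent.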
# On the % scale 0 is the no-effect control and ±100 the full control effect; potency means the concentration at half of the fitted maximal effect.
# Sequence of Cytochrome P450 2D6 (Homo sapiens) (P10635 whole entry, looked up): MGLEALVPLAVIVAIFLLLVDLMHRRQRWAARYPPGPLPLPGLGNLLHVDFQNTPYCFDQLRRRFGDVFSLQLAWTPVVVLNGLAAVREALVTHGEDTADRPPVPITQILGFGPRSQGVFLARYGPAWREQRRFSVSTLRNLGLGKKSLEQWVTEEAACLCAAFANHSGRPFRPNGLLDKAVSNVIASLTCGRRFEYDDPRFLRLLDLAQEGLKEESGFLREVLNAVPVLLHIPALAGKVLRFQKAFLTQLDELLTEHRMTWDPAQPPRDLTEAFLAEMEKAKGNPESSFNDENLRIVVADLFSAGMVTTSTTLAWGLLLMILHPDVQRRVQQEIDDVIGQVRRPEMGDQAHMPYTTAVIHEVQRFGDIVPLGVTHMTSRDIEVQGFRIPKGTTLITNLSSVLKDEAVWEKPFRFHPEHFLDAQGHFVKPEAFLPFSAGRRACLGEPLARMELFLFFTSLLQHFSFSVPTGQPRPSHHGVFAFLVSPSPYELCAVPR
SMILES,"activity change, negative = inhibition",Potency
Oc1c(I)cc(I)c2cccnc12,-3.7% [at 53 µM] (inactive),
CCCCCCCCC(CCCCCC)C(=O)O (centres undefined),-7.57% (inactive),
O=c1[nH]c2ccc(Cl)cc2o1,-9.12% (inactive),
CCOC(=O)c1ccc(C#Cc2ccc3c(c2)C(C)(C)CCS3)nc1,1.65% [at 53 µM] (inactive),
C=CCc1ccccc1OCC(O)CNC(C)C (centres undefined),,5.49 µM (active)
CC(C)Nc1cccnc1N1CCN(C(=O)c2cc3cc(NS(C)(=O)=O)ccc3[nH]2)CC1,,5.49 µM (active)
Oc1ccc(Cl)c2cccnc12,-6.98% [at 53 µM] (inactive),
NC1[C@H]2CN(c3nc4c(cc3F)c(=O)c(C(=O)O)cn4-c3ccc(F)cc3F)C[C@@H]12 (some centres undefined),1.82% [at 53 µM] (inactive),
CN1C(C(=O)Nc2ccccn2)=C(O)c2sccc2S1(=O)=O,-97.6% [at 53 µM] (inactive),
CC1CC(C)C(=O)C1=O (centres undefined),-16.3% (inactive),
CN1CCCC(n2nc(Cc3ccc(Cl)cc3)c3ccccc3c2=O)CC1 (centres undefined),,1.1 µM (active)
CC(=O)c1cc2ccccc2s1,1.62% [at 53 µM] (inactive),
CC(CC1c2ccccc2CCc2ccccc21)CN(C)C (centres undefined),,0.977 µM (active)
Cc1cc2c(OCC(CNC(C)(C)C)OC(=O)c3ccccc3)cccc2[nH]1 (centres undefined),,0.692 µM (active)
CN1CCCN=C1COC(=O)C(O)(c1ccccc1)C1CCCCC1 (centres undefined),,0.617 µM (active)
OCCOCC#CCOCCO,-5% (inactive),
c1ccc2c(c1)CCc1ccccc1N2,-19.1% [at 53 µM] (inactive),
CC(C)(C)CC(=O)OCC(=O)[C@@]1(O)CC[C@H]2[C@@H]3CCC4=CC(=O)C=C[C@]4(C)[C@H]3[C@@H](O)C[C@@]21C,,38.9 µM (active)
CC(=O)NC1(c2cccc(F)c2)CCN(CC[C@@]2(c3ccc(Cl)c(Cl)c3)CN(c3ccccc3)C(=O)CO2)CC1,,28.3 µM (active)
